Bioassay records from PubChem BioAssay.
Compounds with a hit are over-represented: about 1.2% of the library has one in this group of screens.
Yp Topo-I inh – blocks Yersinia pestis topoisomerase I activity | Y. pestis Topo-I cleavage product accumulation, plate reader | activity, % at 10 µM | hit rate 0.064% among 360,000 | AID 504884; in the data active = activity above about 50%, passing the limit was not always enough; inconclusive = no clear call, values can overlap the other calls
VHR inh abs – blocks human VHR1 dual specificity phosphatase. hit rate 0.52% among 290,000. inhibition, % at 13.3 µM. P51452. recombinant VHR phosphatase, pNPP absorbance; in the data active = inhibition above about 50%
TcdB inh – blocks C. difficile toxin B glycohydrolase activity; P18177; TcdB glycohydrolase enzymatic assay, plate reader; inhibition, % at 9.99 µM; hit rate 0.24% among 350,000; AID 652162; in the data active = inhibition above about 10%
Target sequence (P18177 whole entry, looked up): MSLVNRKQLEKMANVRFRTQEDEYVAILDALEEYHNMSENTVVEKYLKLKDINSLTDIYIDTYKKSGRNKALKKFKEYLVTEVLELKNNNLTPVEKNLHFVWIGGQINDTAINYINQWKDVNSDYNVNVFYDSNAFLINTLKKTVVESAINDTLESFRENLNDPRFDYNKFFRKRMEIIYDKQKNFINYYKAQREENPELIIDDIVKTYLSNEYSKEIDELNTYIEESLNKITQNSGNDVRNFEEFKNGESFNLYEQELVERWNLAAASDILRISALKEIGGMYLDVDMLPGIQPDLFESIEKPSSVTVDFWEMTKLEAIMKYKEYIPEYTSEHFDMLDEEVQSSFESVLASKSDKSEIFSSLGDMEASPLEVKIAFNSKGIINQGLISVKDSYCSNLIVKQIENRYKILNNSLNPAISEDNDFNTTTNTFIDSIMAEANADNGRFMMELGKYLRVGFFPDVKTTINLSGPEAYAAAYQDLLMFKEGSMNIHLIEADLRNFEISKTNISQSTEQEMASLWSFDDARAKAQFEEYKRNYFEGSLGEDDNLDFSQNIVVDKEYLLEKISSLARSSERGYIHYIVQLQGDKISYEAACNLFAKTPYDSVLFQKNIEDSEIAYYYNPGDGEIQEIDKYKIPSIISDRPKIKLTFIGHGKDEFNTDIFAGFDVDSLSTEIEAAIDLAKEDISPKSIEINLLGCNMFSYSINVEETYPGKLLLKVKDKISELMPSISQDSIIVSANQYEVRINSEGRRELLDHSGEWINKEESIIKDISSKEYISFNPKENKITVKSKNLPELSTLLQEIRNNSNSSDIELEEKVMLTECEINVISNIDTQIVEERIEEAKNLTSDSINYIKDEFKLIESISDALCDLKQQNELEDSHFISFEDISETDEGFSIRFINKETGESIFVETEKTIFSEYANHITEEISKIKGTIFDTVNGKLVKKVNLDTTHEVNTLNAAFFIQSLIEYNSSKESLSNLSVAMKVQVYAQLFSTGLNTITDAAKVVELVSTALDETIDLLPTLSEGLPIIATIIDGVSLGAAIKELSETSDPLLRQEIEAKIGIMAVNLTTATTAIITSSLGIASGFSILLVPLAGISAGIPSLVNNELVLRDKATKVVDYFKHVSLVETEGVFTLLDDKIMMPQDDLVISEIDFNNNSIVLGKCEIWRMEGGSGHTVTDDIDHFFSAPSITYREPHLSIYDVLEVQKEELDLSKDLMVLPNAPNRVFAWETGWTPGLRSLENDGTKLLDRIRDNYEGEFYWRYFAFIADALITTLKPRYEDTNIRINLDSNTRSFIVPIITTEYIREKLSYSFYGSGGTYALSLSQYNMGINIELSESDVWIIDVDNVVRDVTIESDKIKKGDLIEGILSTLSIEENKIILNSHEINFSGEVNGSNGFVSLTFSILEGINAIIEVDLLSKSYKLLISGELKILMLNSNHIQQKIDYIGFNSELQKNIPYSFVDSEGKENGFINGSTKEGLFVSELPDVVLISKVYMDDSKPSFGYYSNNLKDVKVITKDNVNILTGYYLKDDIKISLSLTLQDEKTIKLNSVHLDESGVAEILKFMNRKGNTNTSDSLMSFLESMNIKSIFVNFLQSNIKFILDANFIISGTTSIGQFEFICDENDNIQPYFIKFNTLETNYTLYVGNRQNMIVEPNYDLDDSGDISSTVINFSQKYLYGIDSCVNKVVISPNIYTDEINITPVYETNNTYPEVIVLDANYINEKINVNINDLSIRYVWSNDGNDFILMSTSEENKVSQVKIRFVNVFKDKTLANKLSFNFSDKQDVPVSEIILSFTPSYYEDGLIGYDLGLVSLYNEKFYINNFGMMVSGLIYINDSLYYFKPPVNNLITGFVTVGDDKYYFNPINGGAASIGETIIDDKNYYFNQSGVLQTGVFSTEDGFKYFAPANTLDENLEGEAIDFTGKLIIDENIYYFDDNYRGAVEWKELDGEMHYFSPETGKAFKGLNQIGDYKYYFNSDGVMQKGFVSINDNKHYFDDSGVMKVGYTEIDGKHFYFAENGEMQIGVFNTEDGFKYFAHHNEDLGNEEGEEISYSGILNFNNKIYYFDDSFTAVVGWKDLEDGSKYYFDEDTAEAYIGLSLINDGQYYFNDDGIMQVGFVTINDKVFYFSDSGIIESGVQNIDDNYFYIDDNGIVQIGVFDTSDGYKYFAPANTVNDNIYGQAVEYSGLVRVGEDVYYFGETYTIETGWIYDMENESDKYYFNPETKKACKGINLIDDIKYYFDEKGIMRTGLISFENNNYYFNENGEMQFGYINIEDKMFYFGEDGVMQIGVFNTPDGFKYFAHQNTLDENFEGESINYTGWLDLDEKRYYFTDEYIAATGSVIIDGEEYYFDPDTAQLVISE
Mtb BioA inh – blocks M. tuberculosis BioA enzyme activity | purified M. tuberculosis BioA enzyme, plate reader | inhibition, % at 9.99 µM | hit rate 0.096% among 360,000; in the data active = inhibition above about 40%; inconclusive = no clear call, values can overlap the other calls
PfHsp40 yeast – compounds rescuing yeast from Plasmodium falciparum HSP40 toxicity. S. cerevisiae expressing PfHsp40, growth rescue, ATP luminescence. growth rescue, % at 12.5 µM. hit rate 0.68% among 340,000; in the data active = growth rescue above about 28%, passing the limit was not always enough; inconclusive = no clear call, values can overlap the other calls;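 also: yeast W303a lacking pdr1 and pdr3 grown in galactose medium; growth measured after three days at 30 °C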
Vc quorum ag – induces V. cholerae light production without autoinducers; V. cholerae BH1578 lux reporter, luminescence, 6 h; activation, % at 18.7 µM; hit rate 0.16% among 350,000; AID 588436; in the data active = activation mostly above about 9.7%, no sharp cut-off; inconclusive = no clear call, values can overlap the other calls; inactive = mostly below about 3.7%
Starred values were filed as active, the others as inactive; i = inactive; ? = inconclusive; . = no result shown; ! = repeats disagree.

SMILES | Yp Topo-I inh | VHR inh abs | TcdB inh | Mtb BioA inh | PfHsp40 yeast | Vc quorum ag
CCC(C)(C)c1ccc(OCCCC[n+]2ccc(C)cc2)c(C(C)(C)CC)c1 | . | 1.2 | . | . | . | .
COc1cc(CN2CCCCCC2)cc(Br)c1O | -8.1 | 55.0* | -1.1 | -3.1 | -1.1 | -0.4
COc1ccc(-c2nc(CN3CCN(Cc4cccc(F)c4)CC3)c(C)o2)cc1 | 54.8* | 6.5 | 0.8 | 4.2 | -0.5 | -0.7
O=C(Cc1ccc(Br)cc1)NNC(=O)c1cccs1 | -2.7 | . | -0.9 | 1.8 | 0.6 | i
O=C(NCCN1CCOCC1)c1ccc2c(c1)N(Cc1ccccc1F)C(=O)c1ccccc1S2 | 16.8 | -28.2 | 2.1 | -0.1 | -1.8 | i
Cc1ccc(N=c2ssnc2Cl)cc1 | 5.3 | 15.1 | . | -0.2 | -1.0 | i
Cc1c(OCC(=O)C(C)(C)C)ccc2c(-c3ccccc3)cc(=O)oc12 | 50.7* | 6.1 | -10.7 | 6.2 | 6.1 | -1.3
COc1ccc(S(=O)(=O)N2CCN(Cc3ccc(OC)c(OC)c3)CC2)cc1 | -8.0 | 51.3* | 0.6 | -0.9 | 0.4 | 1.6
O=C(CCCNC(=O)c1ccc(Cl)cc1)OCc1cccc(Br)c1 | 25.3 | . | -0.1 | . | 277.2* | i
COCC(=O)N1CC[C@@H]2[C@@H](CO)N(C)c3ccc(-c4ccccc4)cc3[C@@H]21 | . | . | 13.1* | . | . | .
CCN(CC)C(=O)C1CCC(CNS(=O)(=O)c2cccc3cccnc23)CC1 (stereo not drawn) | 7.6 | 12.1 | 0.1 | -2.0 | 1.1 | i
C=CCN1CCN(C(=O)CSc2ccccc2)CC1 | 1.6 | 57.0* | 1.4 | -0.3 | -2.1 | 0.7
O=C(Nc1ccc(Cl)cc1)N1CCCN(c2ccc(C(F)(F)F)cc2[N+](=O)[O-])CC1 | -9.2 | 27.1 | 0.5 | -0.7 | 44.3* | -0.3
CCc1cc(-c2n[nH]c(C)c2-c2nc3ccccc3s2)c(O)cc1OCC(=O)NN | -11.0 | 18.4 | -0.1 | . | 0.4 | -0.4
Clc1ccc2nc(N3CCNCC3)nc(-c3ccccc3)c2c1 | -3.7 | 51.7* | . | -0.7 | -1.6 | i
CCOC(=O)[C@@H]1[C@H]2COc3ccc(Br)cc3[C@@H]2N2C(=O)N(c3ccc(Br)cc3)C(=O)[C@]12C | -2.9 | 13.4 | 13.8*! | 17.5 | 0.4 | 0.4
COc1ccc(Br)cc1/C=C/c1ccc2cccc(O)c2n1 | 3.4 | 56.9* | 1.3 | -0.4 | -0.4 | i
COC1=C(N)C(=O)c2nc(-c3nc(C(=O)O)c(C)c(-c4ccc(OC)c(OC)c4O)c3N)ccc2C1=O | . | 0.9 | . | 0.2 | 1.0 | 179.2*
O=C(NN=Cc1cc(Br)c(O)c(Br)c1)c1ccccc1NS(=O)(=O)c1cccs1 | -3.0 | . | 13.5* | 1.2 | 1.2 | i
Cc1ccsc1C(=O)NCc1ccccc1Cl | -1.6 | 58.5* | 0.6 | -0.1 | 0.1 | -0.5
O=C(Nc1ccccc1)Nc1ccc2c(c1)[C@H]1C[C@H](CC(=O)N3CCOCC3)O[C@H](CO)[C@H]1O2 | . | . | . | 2.8 | . | .
Cc1ccc(CN2CCCN(Cc3ccc(C)cc3)S2(=O)=O)cc1 | 4.5 | -28.0 | 0.1 | 0.0 | 7.2 | -0.4
CCOc1cc(/C=C/C(=O)c2ccc3c(c2)OCCO3)ccc1OCC(=O)N(C)C | -0.9 | 33.9 | 0.8 | -1.1 | -0.3 | i
CCCCn1c(N)c(N(CCOC)C(=O)c2cc3c(s2)CCCCC3)c(=O)[nH]c1=O | -0.6 | . | 2.4 | 0.5 | -1.1 | i
CCCS(=O)(=O)NC(=O)C1(C)CCCN(C(=O)c2cccc3ccccc23)C1 (stereo not drawn) | -3.3 | . | -1.5 | 0.7 | . | -1.6
SMILES | Yp Topo-I inh | VHR inh abs | TcdB inh | Mtb BioA inh | PfHsp40 yeast | Vc quorum ag
CN1C(=O)c2cc(NC(=O)c3ccccc3Cl)ccc2OC[C@@H]2O[C@@H](CC(=O)O)CC[C@H]21 | . | . | 0.8 | 1.8 | . | .
C/C(=N/NC(=O)c1cc2ccccc2cc1O)c1ccco1 | -8.1 | -13.5 | 1.3 | -2.1 | 76.8* | -1.1
CCC(=O)N1CC[C@@H]2[C@H]1c1cc(-c3ccc(OC)cc3)ccc1N(C)[C@H]2CO | . | . | 11.3* | . | . | .
O=C1NC(=O)C(=Cc2ccc(Cl)c(Cl)c2)S1 | 9.2 | . | 1.2 | -2.3 | 4.6 | -0.9
C/C=C/c1ccc(OCC(=O)O)c(OC)c1 | 1.9 | -2.5 | 0.1 | -3.8 | -1.3 | 0.4
O=C(N[C@@H](Cc1c[nH]c2ccccc12)C(=O)O)C1CCN(S(=O)(=O)c2cccs2)CC1 | -4.8 | -18.8 | 10.5* | 0.7 | -2.5 | -1.9
Cc1cc(C)cc(C(=O)NCC(=O)OCC(=O)N(C)c2ccccc2)c1 | 3.0 | 29.7 | -7.3 | . | 0.7 | i
COc1ccc(NC(=O)C(=O)NCCN2CCN(C(=O)c3cccs3)CC2)cc1 | 8.7 | 17.8 | . | -0.6 | 57.6* | -0.6
CC(=O)Nc1ccc(S(=O)(=O)Nc2nc3ccccc3nc2-n2ccc(=NC(=O)c3ccc(F)cc3)cc2)cc1 | 8.0 | 1.2 | 15.6* | -5.2 | -1.5 | i
O=C1NC(=O)/C(=C/c2ccccc2Oc2ccc(Cl)cc2)S1 | 7.8 | 6.2 | . | -0.9 | 0.9 | i
COc1ccc(NC(=O)C(c2ccccc2)n2c(=O)c(-c3cc4ccccc4[nH]3)nc3ccccc32)cc1 (stereo not drawn) | . | . | 1.0 | . | . | .
Cc1cc(C)c(C#N)c(Sc2nc(C)c([N+](=O)[O-])c(C)c2C#N)n1 | . | . | 1.4 | . | . | .
Cc1nc2ccccc2n1C1CC(=O)N(N(C)C)C1=O (stereo not drawn) | 2.2 | 56.4* | 0.0 | . | 0.9 | 1.1
COc1cc(/C=C/C(=O)OCC(=O)c2ccc[nH]2)ccc1O | 6.6 | . | 14.7* | 0.5 | . | 3.3
Cc1ccc(CNC(=O)CN(C)S(=O)(=O)c2ccc(F)cc2)cc1 | -5.6 | . | 0.2 | . | -1.3 | -0.4
Cc1sc2ccccc2c1CC1=NCCN1 | -0.6 | . | -11.4 | -0.9 | -0.2 | i
S=C(Nc1ccc(Oc2ccccc2)cc1)NC1CCCCCC1 | 0.2 | 4.7 | . | -0.2 | ? | 4.9
CC(C)C(=O)Nc1nnc(CCN2CCOCC2)s1 | -6.8 | 51.2* | . | -0.4 | -1.0 | -0.2
C=CCN1CCN(C(=O)c2ccc(-c3ccccc3)cc2)CC1 | 2.3 | 8.5 | -0.5 | -2.0 | -0.5 | i
Cc1cccc(NC(=O)CCN2CCOCC2)c1 | -8.4 | 17.2 | . | -1.7 | 1.5 | i
CCOc1cc(/C=N/NC(N)=S)cc(Br)c1OCc1ccccc1C | 1.6 | 2.6 | . | 0.9 | 83.1* | -2.9
COc1ccc(NC(=O)CN(C)CC(=O)NCCc2ccc(F)cc2)cc1 | -3.2 | . | 0.8 | 1.3 | 1.0 | -0.7
CCOc1cc(NC(=S)NCC2CCCO2)c(OCC)cc1NC(=O)c1ccc(F)cc1 (stereo not drawn) | -6.0 | 10.3 | 19.4* | -0.6 | 0.6 | -3.0
Cn1cnnc1SCC(=O)NC(=O)NC1CCCC1 | -5.4 | 10.5 | . | -0.2 | -1.6 | 1.0
CCOC(=O)[C@@H]1[C@H]2COc3ccc(Br)cc3[C@H]2N2C(=O)N(c3ccc(Br)cc3)C(=O)[C@]12C | 9.0 | 39.9 | 0.7 | -0.3 | -0.3 | -1.0
